Bioassay records: PubChem, several laboratories
CHT block – inhibits the human high affinity choline transporter | AID 488975 | actives 0.86% (n = 310,000) | CHT-expressing cells, membrane potential dye, choline response; hits give low values | B-score at 10 µM | Q9GZV3;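 active = B-score over 3 SD under the library average, and starting fluorescence ratio not unusually high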;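 also: choline stimulus applied at its EC90 after an EC20 pre-addition; B-score computed on integrated fluorescence ratio after choline addition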
Mot1-301 SUMO – blocks SUMOylation pathway, rescuing yeast Mot1-301 growth; actives 1% (n = 320,000); S. cerevisiae Mot1-301 growth rescue, ATP luminescence, 38.5C; percent above DMSO median, 100 means doubled; growth rescue, % at 18.8 µM;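 active = every valid replicate shows activation above 250% relative to neutral control wells; inactive = the rest, any valid replicate at or below 250%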
MEKK2 WT-MEK5 – raises or lowers MEK5 binding to wildtype human MEKK2 PB1 domain. actives 1.1% (n = 290,000). binding response (% of control), % at 10 µM. Q9Y2U5. bead flow cytometry, Alexa488-MEK5 binding to MEKK2 WT; actives lie on both sides. AID 1531; in the data active = binding response below about 67% or above about 130%
MEKK2 mut-MEK5 – signal of MEK5 binding to mutant human MEKK2 PB1 domain. AID 1530. actives 0.35% (n = 290,000). percent response, % at 10 µM. bead flow cytometry, Alexa488-MEK5 binding to MEKK2 mutant; in the data active = percent response above about 24%, passing the limit was not always enough
MEKK3 PB1 HTS – modulators (inhibitors or enhancers) of MEK5 binding to human MEKK3 PB1 domain | bead-based flow cytometry, Alexa488-MEK5 binding to MEKK3; actives lie on both sides; 0 = blocked by unlabeled MEK5, 100 = vehicle | binding response (% of control), % at 10 µM | actives 1.4% (n = 290,000);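 active = binding response more than 3 SD above or below the average of its plate-row segment, actives on both sides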;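 also: Alexa488 bead fluorescence after subtracting the streptavidin-only scavenger bead signal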
Target sequence (Q99759 whole entry, looked up, the tested form may be a part): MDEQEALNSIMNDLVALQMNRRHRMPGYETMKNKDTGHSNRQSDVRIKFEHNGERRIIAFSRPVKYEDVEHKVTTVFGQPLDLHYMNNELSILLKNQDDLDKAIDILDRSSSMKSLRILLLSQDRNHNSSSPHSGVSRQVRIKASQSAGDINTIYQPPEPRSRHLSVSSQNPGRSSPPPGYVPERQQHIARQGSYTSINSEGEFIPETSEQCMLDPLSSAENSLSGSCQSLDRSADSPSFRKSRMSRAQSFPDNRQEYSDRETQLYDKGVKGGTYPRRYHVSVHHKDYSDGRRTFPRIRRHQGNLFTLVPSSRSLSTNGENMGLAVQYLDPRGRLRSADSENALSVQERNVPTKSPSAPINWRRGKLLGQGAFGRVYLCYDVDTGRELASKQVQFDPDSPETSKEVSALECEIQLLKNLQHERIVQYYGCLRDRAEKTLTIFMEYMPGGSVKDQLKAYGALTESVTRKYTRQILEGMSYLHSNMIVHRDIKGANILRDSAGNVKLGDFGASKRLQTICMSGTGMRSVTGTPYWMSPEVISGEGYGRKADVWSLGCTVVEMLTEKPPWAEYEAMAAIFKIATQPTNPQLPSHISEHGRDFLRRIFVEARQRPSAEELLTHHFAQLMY
CHT allo act – allosteric activators of human choline transporter CHT; Q9GZV3; CHT-expressing cells, membrane potential dye, choline EC20; hits give high values; LV-AA mutant CHT in HEK293 cells; B-score at 10 µM; actives 0.49% (n = 310,000);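 active = initial fluorescence not abnormally high and integrated response B-score, plate-corrected, over 3 SD above library mean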
CHT activ conf – human CHT activation, confirmatory screen | shares compounds with CHT allo act | CHT-expressing cells, membrane potential dye fluorescence (FDSS); % of choline EC20–EC90 response window; HEK293 expressing CHT LV-AA mutant; choline added at its EC20 | activation, % at 10 µM | actives 91% (n = 2,500) | AID 504833;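 active = primary screen active, with duplicate mean activation above negative control mean plus 3 SD, cut at about 11% in these data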
HEK293 MP dye – activity in parental HEK293 cells lacking CHT; shares compounds with CHT allo act; membrane potential dye fluorescence (FDSS); measured after EC20 choline addition; ratio readout change at 10 µM, hits read low; actives 62% (n = 2,500);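 active = duplicate-averaged ratio beyond 3 SD from buffer wells, up or down, though filed actives are nearly all decreases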
Numbers stand for hits; – = inactive; · = no result shown; [ ] = dose if it differs, or a comment. Sampled rows, rich in hits. Any-hit rate of the full collection: about 4.1%.

SMILES	CHT block	Mot1-301 SUMO	MEKK2 WT-MEK5	MEKK2 mut-MEK5	MEKK3 PB1 HTS	CHT allo act	CHT activ conf	HEK293 MP dye
Nc1nc(N2CCN(C(=O)c3ccco3)CC2)nc2ccc(Br)cc12	–	–	–	–	–	–	19.9	-31.6
Cc1ccc(-c2nc3ncccn3c2NC2CCCCC2)o1	–	–	–	–	–	–	35.9	–
CC(C)(C)n1nc2c(c1NC(=O)c1cc(Cl)ccc1[N+](=O)[O-])CS(=O)(=O)C2	–	–	–	–	–	7.2	39	–
Cc1ccc(C(C)C)c(OCc2nn(CC(=O)c3ccc(OC(F)F)cc3)c3[n+]2CCCCC3)c1	–	–	217.0	–	–	9.8	–	–
CCCCn1c(N)c(N(CCC(C)C)C(=O)c2ccc([N+](=O)[O-])s2)c(=O)[nH]c1=O	–	–	·	·	·	–	·	·
COc1ccc(N2CCN(c3oc(COc4ccccc4)nc3C#N)CC2)cc1	–	–	–	–	–	–	35	–
Cc1cc(N2CCCC2)nc2ccc(NC(=S)NC(C)C)cc12	–	–	–	–	–	–	21.2	-50.7
CC(OC(=O)CSc1ccc(F)cc1)C(=O)NC1(C#N)CCCCC1 (configuration not stated)	–	–	–	–	–	–	·	·
CN(CC(=O)NCCc1ccc(S(N)(=O)=O)cc1)CC(=O)Nc1ccccc1C(F)(F)F	·	–	·	·	·	·	·	·
O=C(O)c1cc(-c2ccc(Cl)s2)nc2ccccc12	–	–	–	–	–	–	·	·
Cc1ccc(-n2ncc3c2CC(C)(C)CC3NC(=O)CCN2CCCO2)cc1 (configuration not stated)	–	–	–	–	–	–	·	·
Cc1c(NC(C)c2ccccc2O)c(=O)n(-c2ccccc2)n1C (configuration not stated)	–	–	–	–	–	–	·	·
COc1ccc2c(c1)c(C)cc[n+]2Cc1ccccc1	–	–	–	–	–	6.7	74	-67
Cc1noc(C)c1C(=O)OCC(=O)NCc1ccc(Cl)cc1	·	–	·	·	·	·	·	·
CCn1cc(C2=NCCO2)c2ccccc21	–	–	–	–	–	9.38	43.0	-43.6
O=C(NCc1cccnc1)/C(=C\c1ccc(-c2ccc(Cl)c(Cl)c2)o1)S(=O)(=O)c1ccccc1	–	–	–	–	–	6.7	14	–
CCCC1NC(C(=O)O)Cc2c1[nH]c1ccccc21 (configuration not stated)	–	–	–	–	–	–	·	·
Cc1cc2nc(N)sc2cc1[N+](=O)[O-]	–	–	–	–	–	–	·	·
CCC(C)c1ccccc1N1CC(C(=O)Nc2ccccc2N2CCCC2)CC1=O (configuration not stated)	–	–	–	–	–	–	29	–
O=c1c2cnn(-c3ccccc3)c2nc(-c2cccs2)n1-c1ccc(Br)cc1	–	–	–	–	–	–	14	–
CCN1CCN(c2cc(N3CCN(C(=O)c4ccco4)CC3)c3c4c(onc24)-c2ccccc2C3=O)CC1	–	–	–	–	78.0[inhibitor]	–	25.0	-52.1
O=C(Nc1ccc2nccnc2c1)c1cnccn1	–	–	–	–	–	7.5	53	-58
CCN(CC)CCNS(=O)(=O)c1ccc2c3c(cccc13)C(=O)N2	–	–	–	–	–	7.4	73	-74
CC1CCCN(c2c3c(nc4ccccc24)CCCC3)C1 (configuration not stated)	–	–	–	–	–	–	20	–
C/C(=N\N1CCN(C2c3ccccc3-c3ccccc32)CC1)c1ccncc1	–	–	–	–	–	–	·	·
COc1ccc(C(=O)C2CCCN(Cc3cccn3-c3ccccn3)C2)c(OC)c1 (configuration not stated)	–	–	–	–	–	–	·	·
